Source: PubChem BioAssay (NCATS)
Results filed as inconclusive are left out. Where a call stands in place of a potency, no number is given. Calls of active or inactive are those of the source. Calls come from the whole dose curve; as a rule, active = well fitted inhibition curve with a large enough effect; inconclusive = small, poorly fitted or top-dose-only effect; inactive = no such curve, though single readings can be large or run the other way.

Target: Cytochrome P450 2C9 (Homo sapiens) (UniProt P11712)
Test: qHTS Assay for Inhibitors and Substrates of Cytochrome P450 2C9 (AID 883); note: nearly all actives have a fitted effect of over 60% in size
Conditions: recombinant CYP2C9, luciferin-H luminescence, 60 min; series mostly up to 11.4 µM
In short: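 Signal: luciferase luminescence reporting luciferin produced by CYP2C9. Conditions: 10nM enzyme, Luciferin-H 100uM at KM, 25mM KPO4, 37C, 60 min NADPH-driven reaction. Reference: 57uM sulphaphenazole as 100% inhibition.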
Potency is the fitted concentration of half-maximal effect.

Sequence of Cytochrome P450 2C9 (Homo sapiens) (P11712 whole entry, looked up): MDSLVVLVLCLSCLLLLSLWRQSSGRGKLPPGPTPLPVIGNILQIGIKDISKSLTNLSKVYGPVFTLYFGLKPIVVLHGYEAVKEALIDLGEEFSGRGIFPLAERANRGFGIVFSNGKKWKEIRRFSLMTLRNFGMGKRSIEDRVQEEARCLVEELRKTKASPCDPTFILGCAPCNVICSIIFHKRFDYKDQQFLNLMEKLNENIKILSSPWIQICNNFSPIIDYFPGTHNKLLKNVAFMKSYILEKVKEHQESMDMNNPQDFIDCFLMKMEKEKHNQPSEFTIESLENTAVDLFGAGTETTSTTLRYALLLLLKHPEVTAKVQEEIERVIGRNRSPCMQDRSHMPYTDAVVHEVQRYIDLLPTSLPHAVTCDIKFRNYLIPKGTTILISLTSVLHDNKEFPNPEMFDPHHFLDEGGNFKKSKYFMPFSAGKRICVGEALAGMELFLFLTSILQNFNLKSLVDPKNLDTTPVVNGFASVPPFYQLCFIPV

SMILES	Potency
COC(=O)C/C=C1\c2ccccc2C(OC)C1C (stereo not given)	inactive
CCOC(=O)OCC1C=C[C@H](c2cc(-c3ccccc3)ccc2O)C(c2ccc(C(C)=O)cc2)O1 (stereo not given in full)	0.316 µM (active)
COC(=O)NC(c1cccc(C)c1)[C@@]1(C(=O)OC)CCCC1=O (stereo not given in full)	inactive
CC(C)=NOCc1cccc(-c2cc(-c3ccccc3)no2)c1	3.98 µM (active)
CCCCCCC#CC1C=CC(OC(C)=O)C(COC(C)=O)O1 (stereo not given)	inactive
C=CCc1cccc(C2C(C)CCC3C(=O)N4C(Cc5c([nH]c6ccccc56)C4c4cc(OC)c(OC)c(OC)c4)C(=O)N32)c1 (stereo not given)	inactive
C=C/C1=C/Cc2ccccc2C(C[N+](=O)[O-])C(C(=O)OC)(C(=O)OC)C1 (stereo not given)	inactive
CCCNC(=O)OC[C@@H]1O[C@H](CCO/N=C\c2ccc(C(=O)N3[C@H](c4ccc(C)cc4)[C@@H](C)CC[C@H]3C(=O)OC)cc2)C=C[C@@H]1Oc1ccc(OC)cc1	3.98 µM (active)
CCN1C(C)=C(C(=O)OC)C(c2ccccc2)N2C(=O)[C@](O)(C(=O)OC)CC(C#N)=C12 (stereo not given in full)	inactive
COC(=O)C1C(C)OC(=O)NC1c1ccccc1 (stereo not given)	inactive
O=Cc1ccc(OC2C=CC(C#Cc3ccccc3)OC2CO)cc1 (stereo not given)	2.51 µM (active)
COC(=O)NC(c1ccc2ccccc2c1)C(C(C)=O)C(=O)OC (stereo not given)	inactive
C/C=C/OC(=O)NC(c1cccc(C)c1)[C@@]1(C(=O)OCC)CCCC1=O (stereo not given in full)	inactive
COC1C(O)COC1/C=C/c1ccccc1 (stereo not given)	inactive
CC(C)C(=O)NC(=O)C1CCCN1C(=O)/C=C/c1ccccc1 (stereo not given)	inactive
C=CC[C@@H]1C=C[C@@H](O/N=C\c2ccc(C(=O)N3[C@H](c4ccc(C)cc4)[C@@H](C)CC[C@H]3C(=O)OC)cc2)[C@@H](CO)O1	3.98 µM (active)
C/C=C/C1Oc2ccc(OC)cc2N2C(=O)C(C)C(OCOC)C12 (stereo not given)	inactive
COC(=O)NC(c1cccc(F)c1)[C@@]1(C(=O)OC)CCCC1=O (stereo not given in full)	inactive
COC(=O)NC(CC(C)=O)c1ccc(Cl)cc1 (stereo not given)	inactive
COC(=O)C1=C(C)N(Cc2ccccc2)c2c(C(=O)OC)c(C(=O)OC)c(C(=O)OC)c(=O)n2C1c1ccccc1 (stereo not given)	inactive

SMILES	Potency
CC[C@@H](c1ccccc1)n1c(=O)n2n(c1=O)[C@H]1[C@H](O)[C@H]3O[C@@H]3/C(=N/OC/C=C(\C)CCC=C(C)C)[C@@H]1CC2	inactive
COC(=O)NC(c1cccs1)C(C(C)=O)C(=O)OC (stereo not given)	inactive
CC1CCC2C(=O)N3C(CCC(C)[C@@H]3c3ccc(Br)cc3)C(=O)N2C1c1ccc(Br)cc1 (stereo not given in full)	3.16 µM (active)
COc1ccc(OC)c(C2OCCC=CC2C)c1 (stereo not given)	inactive
CC1Cc2c(COc3ccccc3)nc3c(c2CO1)CN(CCOc1ccccc1)CC3 (stereo not given)	inactive
CCCC/C=C/C(NC(=O)c1ccc(C(F)(F)F)cc1)c1ccccc1 (stereo not given)	2 µM (active)
CCOC(=O)OCC1OC(c2ccccc2)C=CC1Oc1cccc(N(C)C)c1 (stereo not given)	inactive
COC(=O)NC(c1ccccc1)C(C(=O)OC)C(=O)OC (stereo not given)	inactive
COC(=O)C1=C(C)N(Cc2ccccc2)C2=C(C(C)=O)C[C@@](O)(C(=O)OC)C(=O)N2C1c1ccccc1 (stereo not given in full)	inactive
COCOc1cc(OC)ccc1C(=O)/C=C\c1ccc2c(c1)OCO2	2.51 µM (active)
COC(C1CCCCC1)C(C)C(OCc1cccc(Br)c1)C(C)CO (stereo not given)	inactive
O=Cc1ccc(OC2C=CC(c3ccccc3)OC2CO)cc1 (stereo not given)	inactive
CO[C@H]1COC(=O)C/C=C\[C@H](C)[C@@H](OC)COC(=O)[C@@H](C)COC(=O)C/C=C\[C@@H]1C	2.51 µM (active)
COC(=O)C/C=C/C(C)C(OCc1cccc(Br)c1)C(C)C(OC)C1CCCCC1 (stereo not given)	2.51 µM (active)
C=CCc1cccc(C2NC(C(=O)O)CCC2C)c1 (stereo not given)	inactive
COC(c1ccccc1Br)C(C)/C=C/CCO (stereo not given)	inactive
OCC1OC(c2ccccc2)C=CC1Oc1ccc(C2CCCC2)cc1 (stereo not given)	inactive
CC12C=C(/C=C/CCc3ccco3)C(C)(C1)C(CCc1ccco1)CC2=O (stereo not given)	inactive
C=CCC1C=CC(OC(=O)OCC)C(COC(=O)OCC)O1 (stereo not given)	inactive
O=C1C=C[C@@H](O)[C@@H]2[C@H]3C(=O)N(c4ccc(F)cc4F)C(=O)[C@@H]3CC[C@@H]12	inactive
